According to PubChem BioAssay (Tox21):
Results filed as inconclusive are left out. Active and inactive are the calls of the source. Unless noted, calls come from the whole dose curve; as a rule, active = well fitted curve in the direction sought with a large enough effect in the repeat runs; inconclusive = weak or mixed curves; inactive = no such curve, though single readings can be large; an effect the other way counts as inactive or inconclusive.

Legend:
[1] = qHTS assay to identify small molecule agonists of the estrogen receptor alpha (ER-alpha) signaling pathway in the presence of an antagonist - cell viability counter screen (AID 1259386);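 note: series mostly up to about 92 µM; cells exposed to compounds for 22 h at 37 °C before the viability read; nearly all actives have a fitted effect of over 30% in size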
Summary of the method: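 The test measures whether compounds kill ER-alpha reporter cells (VM7Luc4E2) under antagonist co-treatment (ICI-182,780, 10.0nM). Fluorescence from CellTiter-Fluor is read after a 22hr exposure.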

[2] = target: Progesterone receptor (Homo sapiens) (UniProt P06401); experiment: qHTS assay to identify small molecule agonists of the progesterone receptor (PR) signaling pathway (AID 1346784; calls by dose curve; note: nearly all actives have a fitted effect of over 30% in size)
Summary of the method: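 PR-UAS-bla HEK 293T cells carrying a UAS-driven beta-lactamase reporter were seeded in medium with 2% charcoal-stripped FBS, preincubated 6 hr at 37C, then exposed to compounds in DMSO for 16 hr; agonism was read by LiveBLAzer B/G FRET fluorescence.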

[3] = target: Progesterone receptor (Homo sapiens) (UniProt P06401); experiment: qHTS assay to identify small molecule antagonists of the progesterone receptor (PR) signaling pathway (AID 1346795; active = well fitted inhibition curve with a large enough effect in the signal ratio in the repeat runs, not every such curve was filed as active; the % refers to the signal ratio)
Summary of the method: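 PR-UAS-bla HEK293T cells carrying a UAS-driven beta-lactamase reporter were plated in medium with 2% charcoal-stripped FBS and rested 6 hr at 37C. Compounds were added with 1 nM R5020 (final) for 16 hr, then FRET substrate loaded 2 hr at room temperature.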

[4] = qHTS assay to identify small molecule antagonists of the progesterone receptor (PR) signaling pathway - cell viability counter screen (AID 1346798); note: series mostly up to about 92 µM; nearly all actives have a fitted effect of over 50% in size
Summary of the method: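 PR-UAS-bla HEK293T cells in medium with 2% charcoal-stripped FBS were treated with compounds plus R5020 for 16 hr at 37C. Cell viability was then read by CellTiter-Glo luminescence after 30 min at room temperature in the same wells.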

[5] = qHTS assay to identify small molecule agonists of the progesterone receptor (PR) signaling pathway - cell viability counter screen (AID 1346799; calls by dose curve; note: nearly all actives have a fitted effect of over 45% in size)
Summary of the method: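 PR-UAS-bla HEK293T cells, 3,000 per well in medium with 2% charcoal-stripped FBS, were preincubated 6 hr at 37C, then exposed to compounds for 16 hr; viability was read as CellTiter-Glo luminescence after 30 min at room temperature.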

[6] = qHTS assay to identify small molecule antagonists of the TGF-beta/Smad signaling pathway - cell viability counter screen (AID 1346824); note: nearly all actives have a fitted effect of over 50% in size
Summary of the method: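 Cytotoxicity counter-screen run in the same wells as the beta-lactamase Smad reporter read: CellTiter-Glo luminescence after 30 min at room temperature. HEK 293T SBE-bla cells had 5 hr compound exposure at 37 C with TGF-beta1 (0.25 ng/mL stock).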

[7] = qHTS assay to identify small molecule agonists of the TGF-beta/Smad signaling pathway - cell viability counter screen (AID 1346829); note: top concentration of the series differs between compounds; nearly all actives have a fitted effect of over 45% in size
Summary of the method: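 Tox21 qHTS format: SBE-bla HEK 293T cells treated with DMSO-dissolved compounds for 5 hr; CellTiter-Glo luminescence after 30 min at room temperature.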

[8] = qHTS assay to identify small molecule agonists of the TGF-beta/Smad signaling pathway (AID 1346859; active = well fitted activation curve with a large enough effect in the signal ratio in the repeat runs, not every such curve was filed as active; the % refers to the signal ratio; note: series mostly up to about 77 µM)
Summary of the method: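 HEK 293T cells stably carrying a beta-lactamase reporter driven by the Smad binding element were seeded overnight, exposed to DMSO-dissolved compounds for 5 hr at 37 C, 5% CO2, then loaded with FRET substrate for 2 hr at room temperature.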

[9] = target: Thyrotropin-releasing hormone receptor (Homo sapiens) (UniProt P34981); experiment: qHTS assay to identify small molecule antagonists of the thyrotropin-releasing hormone receptor (TRHR) signaling pathway (AID 1346877; active = well fitted inhibition curve with a large enough effect in the repeat runs, not every such curve was filed as active; note: series mostly up to about 51 µM)
Summary of the method: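 Overnight-plated (18 h, 37 °C) HEK293 cells expressing TRHR were dye-loaded 2 h, treated with compound, then stimulated with TRH at 1 nM final. Fluorescence intensity was captured every second for 3 min.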

[10] = target: Thyrotropin-releasing hormone receptor (Homo sapiens) (UniProt P34981); experiment: qHTS assay to identify small molecule agonists of the thyrotropin-releasing hormone receptor (TRHR) signaling pathway (AID 1346891; calls by dose curve; note: series mostly up to about 58 µM)
Summary of the method: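 TRHR-expressing HEK293 cells were plated 18 h at 37 °C/5% CO2, loaded with calcium dye 2 h at 37 °C, then given compound in DMSO; fluorescence was read kinetically for 3 min at 1 s intervals.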

[11] = Human pregnane X receptor (PXR) small molecule agonists, qHTS cell viability counter screen (AID 1346977); note: nearly all actives have a fitted effect of over 50% in size
Summary of the method: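 PXR-Luc HepG2 cells in medium with 5% charcoal-stripped FBS were pre-incubated 5hr, then exposed to compounds for 24hr at 37C. Viability was read in the same wells by CellTiter-Fluor fluorescence, reagent added after 23hr with a 1hr incubation.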

[12] = Caspase-3/7 induction in HepG2 cells by small molecules, qHTS assay (AID 1346978); note: nearly all actives have a fitted effect of over 15% in size
Summary of the method: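 Caspase-3/7 induction was measured by Caspase-Glo 3/7 luminescence (30 min, room temperature) after a 17 hr compound exposure of wild-type HepG2 cells seeded at 2,000 per well and pre-incubated 5 hr.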

[13] = Caspase-3/7 induction in CHO-K1 cells by small molecules, qHTS cell viability counter screen (AID 1346979); note: nearly all actives have a fitted effect of over 35% in size; note: potency is the fitted concentration of half-maximal effect
Summary of the method: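 Wild-type CHO-K1 cells were seeded at 1,500 per well, rested 5hr at 37 C, then exposed to compounds in DMSO. After 16hr, CellTiter-Fluor reagent was added and fluorescence read 1hr later as the viability measure.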

[14] = Caspase-3/7 induction in CHO-K1 cells by small molecules, qHTS assay (AID 1346980); note: nearly all actives have a fitted effect of over 15% in size
Summary of the method: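 Luminescent Caspase-Glo 3/7 read (30min, room temperature) quantified apoptosis induction. Cells were wild-type CHO-K1, treated with compound for 17hr at 37 C and 5% CO2.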

[15] = target: Nuclear receptor subfamily 1 group I member 2 (Homo sapiens) (UniProt O75469); experiment: Human pregnane X receptor (PXR) small molecule agonists, qHTS assay (AID 1346982); note: nearly all actives have a fitted effect of over 35% in size
Summary of the method: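 Stable HepG2 line reporting PXR-mediated CYP3A4 expression via luciferase. Treatment: 24 hr with compounds in DMSO at 37 C. Detection: ONE-Glo luminescence.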

[16] = target: Acetylcholinesterase (Homo sapiens) (UniProt P22303); experiment: Acetylcholinesterase (AChE) small molecule antagonists: colormetric cell-based qHTS assay (AID 1347395; calls by dose curve; note: nearly all actives have a fitted effect of over 30% in size; note: potency is the fitted concentration of half-maximal effect)
Summary of the method: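 SH-SY5Y cells, plated overnight at 37 C, were exposed to compounds for 30 min at 37 C and 5% CO2. Acetylthiocholine plus DTNB was then added, and thiocholine from endogenous AChE was quantified colorimetrically after 90 min at 37 C.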

[17] = target: Nuclear receptor subfamily 1 group I member 2 (Rattus norvegicus) (UniProt Q9R1A7); experiment: Rat pregnane X receptor (rPXR) activation by small molecules, qHTS assay (AID 1346983); settings: rPXR luciferase reporter cells, One-Glo luminescence, 24 h; active compounds read high; note: nearly all actives have a fitted effect of over 20% in size
Summary of the method: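 Luminescent readout (One-Glo luciferase, 30 min room temperature) followed 24 hr compound treatment at 37 C of rPXR cells plated 2,000 per well and preincubated 5hr; qHTS format with compounds delivered in DMSO.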

[18] = target: Nuclear receptor subfamily 1 group I member 2 (Homo sapiens) (UniProt O75469); experiment: CYP3A4 induction through human pregnane X receptor (PXR) by small molecules, qHTS assay (AID 1346984); note: nearly all actives have a fitted effect of over 40% in size
Summary of the method: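 After 24 h at 37C with compound, DPX-2 cells (HepG2, co-transfected PXR response element and CYP3A4 promoter-luciferase) got 3uM final P450-Glo Luciferin-IPA for 3 h; One-Glo luminescence followed.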

[19] = target: Nuclear receptor subfamily 1 group I member 2 (Homo sapiens) (UniProt O75469); experiment: Human pregnane X receptor (PXR) activation by small molecules, qHTS assay (AID 1346985); note: nearly all actives have a fitted effect of over 40% in size
Summary of the method: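 DPX-2 cells (HepG2 co-transfected with a PXR response element and a CYP3A4-promoter luciferase construct) were seeded at 2,000 per well, rested 5 hr at 37C, then exposed to DMSO-dissolved compounds for 24 hr. Activation was read as luciferase luminescence.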

[20] = Caspase-3/7 induction in HepG2 cells by small molecules, qHTS cell viability counter screen (AID 1346981); note: series mostly up to about 92 µM; nearly all actives have a fitted effect of over 30% in size
Summary of the method: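 Treatment of HepG2 cells with DMSO-delivered compounds ran 16 hr at 37 C following a 5-hr pre-incubation of 2,000 cells/well. CellTiter-Fluor fluorescence, read after 1 hr, served as the viability measure in a qHTS format.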
% is set by controls: 0 for no effect and ±100 for the full control effect.

Chain of Acetylcholinesterase (Homo sapiens) (P22303 whole entry, looked up): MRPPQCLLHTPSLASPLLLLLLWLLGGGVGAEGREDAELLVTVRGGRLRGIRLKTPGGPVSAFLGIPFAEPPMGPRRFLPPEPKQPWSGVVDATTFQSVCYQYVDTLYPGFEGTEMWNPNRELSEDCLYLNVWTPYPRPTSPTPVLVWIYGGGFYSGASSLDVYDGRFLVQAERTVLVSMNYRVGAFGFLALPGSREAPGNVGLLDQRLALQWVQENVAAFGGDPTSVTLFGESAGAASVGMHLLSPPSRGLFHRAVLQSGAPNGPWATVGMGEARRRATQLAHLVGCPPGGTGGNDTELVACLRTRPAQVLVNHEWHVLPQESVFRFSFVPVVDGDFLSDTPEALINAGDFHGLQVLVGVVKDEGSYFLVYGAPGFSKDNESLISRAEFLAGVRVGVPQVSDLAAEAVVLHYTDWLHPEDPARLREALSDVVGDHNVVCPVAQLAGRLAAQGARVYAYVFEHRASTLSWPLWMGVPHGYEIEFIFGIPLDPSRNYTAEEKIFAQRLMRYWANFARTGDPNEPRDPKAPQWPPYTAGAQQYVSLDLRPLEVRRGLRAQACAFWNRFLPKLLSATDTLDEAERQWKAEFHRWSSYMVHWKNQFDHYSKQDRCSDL
Chain of Nuclear receptor subfamily 1 group I member 2 (Rattus norvegicus) (Q9R1A7 whole entry, looked up): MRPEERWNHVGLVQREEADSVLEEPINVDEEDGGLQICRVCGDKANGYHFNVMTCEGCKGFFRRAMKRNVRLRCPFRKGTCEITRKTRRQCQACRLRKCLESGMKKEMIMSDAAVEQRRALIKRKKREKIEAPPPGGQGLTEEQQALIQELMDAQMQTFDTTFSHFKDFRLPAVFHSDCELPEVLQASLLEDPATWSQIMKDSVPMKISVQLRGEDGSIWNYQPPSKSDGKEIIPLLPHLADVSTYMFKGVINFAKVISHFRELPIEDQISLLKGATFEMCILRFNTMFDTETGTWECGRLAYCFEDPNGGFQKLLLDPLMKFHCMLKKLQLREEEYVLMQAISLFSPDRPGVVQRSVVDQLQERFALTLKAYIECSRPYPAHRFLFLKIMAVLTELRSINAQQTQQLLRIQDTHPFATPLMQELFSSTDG
Chain of Thyrotropin-releasing hormone receptor (Homo sapiens) (P34981 whole entry, looked up): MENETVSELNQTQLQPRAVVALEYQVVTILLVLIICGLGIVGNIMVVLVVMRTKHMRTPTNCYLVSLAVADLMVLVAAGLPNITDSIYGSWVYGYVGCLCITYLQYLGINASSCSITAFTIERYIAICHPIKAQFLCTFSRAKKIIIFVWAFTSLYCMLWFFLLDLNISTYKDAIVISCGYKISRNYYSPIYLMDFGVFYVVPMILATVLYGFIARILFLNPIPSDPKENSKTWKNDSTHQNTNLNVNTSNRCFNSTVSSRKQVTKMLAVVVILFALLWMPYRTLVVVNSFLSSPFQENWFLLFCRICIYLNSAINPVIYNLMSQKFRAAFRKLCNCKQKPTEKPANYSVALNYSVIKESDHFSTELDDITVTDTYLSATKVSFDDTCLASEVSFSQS
Chain of Nuclear receptor subfamily 1 group I member 2 (Homo sapiens) (O75469 whole entry, looked up): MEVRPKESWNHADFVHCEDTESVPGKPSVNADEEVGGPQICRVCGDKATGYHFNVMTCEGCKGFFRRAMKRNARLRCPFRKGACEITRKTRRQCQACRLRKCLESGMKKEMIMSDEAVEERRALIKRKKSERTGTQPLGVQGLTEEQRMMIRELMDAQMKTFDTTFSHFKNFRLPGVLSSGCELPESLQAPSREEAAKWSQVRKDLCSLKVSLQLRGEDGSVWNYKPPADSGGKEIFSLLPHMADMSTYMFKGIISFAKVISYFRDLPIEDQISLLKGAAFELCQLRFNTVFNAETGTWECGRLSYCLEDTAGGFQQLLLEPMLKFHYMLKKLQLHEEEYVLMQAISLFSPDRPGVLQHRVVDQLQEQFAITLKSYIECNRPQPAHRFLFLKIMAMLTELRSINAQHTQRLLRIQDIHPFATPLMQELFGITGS
Chain of Progesterone receptor (Homo sapiens) (P06401 whole entry, looked up): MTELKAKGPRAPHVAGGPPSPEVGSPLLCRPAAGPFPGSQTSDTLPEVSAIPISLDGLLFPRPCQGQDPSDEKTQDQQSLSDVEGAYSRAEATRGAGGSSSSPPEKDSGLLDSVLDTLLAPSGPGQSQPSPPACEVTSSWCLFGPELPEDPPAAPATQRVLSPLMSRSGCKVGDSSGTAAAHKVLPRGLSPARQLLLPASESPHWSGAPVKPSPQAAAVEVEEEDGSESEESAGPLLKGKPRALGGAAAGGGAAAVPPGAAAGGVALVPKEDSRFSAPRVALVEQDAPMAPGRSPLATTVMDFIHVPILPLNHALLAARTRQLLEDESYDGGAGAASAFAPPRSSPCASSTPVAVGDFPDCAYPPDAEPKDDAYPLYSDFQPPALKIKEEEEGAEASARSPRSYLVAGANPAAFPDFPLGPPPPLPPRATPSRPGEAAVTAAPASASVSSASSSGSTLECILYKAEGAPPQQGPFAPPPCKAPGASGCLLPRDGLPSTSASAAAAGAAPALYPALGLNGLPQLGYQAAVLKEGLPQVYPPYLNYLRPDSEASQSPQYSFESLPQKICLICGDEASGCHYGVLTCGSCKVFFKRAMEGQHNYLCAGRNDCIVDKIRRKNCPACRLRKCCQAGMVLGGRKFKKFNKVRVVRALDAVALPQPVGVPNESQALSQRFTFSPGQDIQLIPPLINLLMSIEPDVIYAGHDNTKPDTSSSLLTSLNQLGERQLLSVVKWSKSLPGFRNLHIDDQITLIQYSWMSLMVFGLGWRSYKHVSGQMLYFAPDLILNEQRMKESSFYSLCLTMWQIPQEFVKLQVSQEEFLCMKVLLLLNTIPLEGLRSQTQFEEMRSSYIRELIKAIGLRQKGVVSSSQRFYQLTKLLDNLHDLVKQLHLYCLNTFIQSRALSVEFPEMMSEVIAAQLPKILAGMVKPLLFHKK

COc1cccc(C=O)c1
inactive: Potency [1] | Potency [2] | Potency [3] | Potency [4] | Potency [5] | outcome [6] | Potency [7] | outcome [8] | Potency [9] | outcome [10] | Potency [11] | outcome [12] | Potency [13] | outcome [14] | Potency [15] | Potency [16]

CCCN1CCC[C@@H]2Cc3nc(N)ncc3C[C@H]21
inactive: Potency [1] | Potency [2] | Potency [3] | Potency [4] | Potency [5] | outcome [6] | Potency [7] | outcome [8] | Potency [9] | outcome [10] | Potency [11] | outcome [12] | Potency [13] | outcome [14] | Potency [15] | max activation [17] -1.3% | Potency [18] | Potency [19]

[O-][Br+2]([O-])O
inactive: Potency [1] | Potency [2] | Potency [3] | Potency [4] | Potency [5] | outcome [6] | Potency [7] | outcome [8] | Potency [9] | outcome [10] | Potency [11] | outcome [12] | Potency [13] | outcome [14] | Potency [20] | Potency [15] | Potency [16]

CC(Cc1ccccc1)NCCCCl (stereo unspecified)
inactive: Potency [1] | Potency [2] | Potency [3] | Potency [4] | Potency [5] | outcome [6] | Potency [7] | outcome [8] | Potency [9] | outcome [10] | Potency [11] | outcome [12] | Potency [13] | outcome [14] | Potency [20] | Potency [15] | Potency [16]

CCNc1nc(NCC)nc(SC)n1
inactive: Potency [1] | Potency [2] | Potency [3] | Potency [4] | Potency [5] | outcome [6] | Potency [7] | outcome [8] | Potency [9] | outcome [10] | Potency [11] | outcome [12] | Potency [13] | outcome [14] | Potency [20] | Potency [16]

CCCCS(=O)(=O)Cl
inactive: Potency [1] | Potency [2] | Potency [3] | Potency [4] | Potency [5] | outcome [6] | Potency [7] | outcome [8] | Potency [9] | outcome [10] | Potency [11] | outcome [12] | Potency [13] | outcome [14] | Potency [20] | Potency [15] | Potency [16]

Cc1cc(OC(=O)N(C)C)nn1C(=O)N(C)C
inactive: Potency [1] | Potency [2] | Potency [3] | Potency [4] | Potency [5] | outcome [6] | Potency [7] | outcome [8] | Potency [9] | outcome [10] | Potency [11] | outcome [12] | Potency [13] | outcome [14] | Potency [20] | Potency [15]
active: Potency [16] 7.1 µM

CCCN1CCC[C@@H]2Cc3[nH]ncc3C[C@H]21
active: Potency [16] 27.5 µM
inactive: Potency [1] | Potency [2] | Potency [3] | Potency [4] | Potency [5] | outcome [6] | Potency [7] | outcome [8] | Potency [9] | outcome [10] | Potency [11] | outcome [12] | Potency [13] | outcome [14] | Potency [20] | Potency [15]

N#CC(Br)(Br)C(N)=O
inactive: Potency [1] | Potency [2] | Potency [3] | Potency [4] | Potency [5] | outcome [6] | Potency [7] | outcome [8] | Potency [9] | outcome [10] | Potency [11] | outcome [12] | outcome [14] | Potency [20]
active: Potency [13] 61.1 µM

CCC1(c2cccc(O)c2)CCCCN(C)C1 (stereo unspecified)
inactive: Potency [1] | Potency [2] | Potency [3] | Potency [4] | Potency [5] | outcome [6] | Potency [7] | outcome [8] | Potency [9] | outcome [10] | Potency [11] | outcome [12] | Potency [13] | outcome [14] | Potency [20] | Potency [15] | max activation [17] -1.16% | Potency [18] | Potency [19]

N[C@@H]1C[C@H]1c1ccccc1
inactive: Potency [1] | Potency [2] | Potency [3] | Potency [4] | Potency [5] | outcome [6] | Potency [7] | outcome [8] | Potency [9] | outcome [10] | Potency [11] | outcome [12] | Potency [13] | Potency [20] | Potency [15] | max activation [17] -1.36% | Potency [18] | Potency [19] | outcome [16]

C1CN2CCC1CC2
inactive: Potency [1] | Potency [2] | Potency [3] | Potency [4] | Potency [5] | outcome [6] | Potency [7] | outcome [8] | Potency [9] | outcome [10] | Potency [11] | outcome [12] | Potency [13] | outcome [14] | Potency [20] | Potency [15] | Potency [16]

C=CC=O
inactive: Potency [1] | Potency [2] | Potency [3] | Potency [4] | Potency [5] | outcome [6] | Potency [7] | outcome [8] | Potency [9] | outcome [10] | Potency [11] | outcome [12] | Potency [13] | outcome [14] | Potency [20] | Potency [15] | Potency [16]

CC(=O)CN(CC(C)=O)N=O
inactive: Potency [1] | Potency [2] | Potency [3] | Potency [4] | Potency [5] | outcome [6] | Potency [7] | outcome [8] | Potency [9] | outcome [10] | Potency [11] | outcome [12] | Potency [13] | outcome [14] | Potency [20] | Potency [15] | Potency [16]

CCCCCCCCBr
inactive: Potency [1] | Potency [2] | Potency [3] | Potency [4] | Potency [5] | outcome [6] | Potency [7] | outcome [8] | Potency [9] | outcome [10] | Potency [11] | outcome [12] | Potency [13] | outcome [14] | Potency [20] | Potency [15] | Potency [16]
